Assay outcomes deposited in PubChem BioAssay by several laboratories.
DAX1 inh-1: DAX1 (NR0B1) inhibitors on StAR promoter, primary screen, cell-based, luminescence, SF-1 (NR5A1), full-length DAX-1; 370,000 tested, 1.1% active; inhibition, % at 6.8 µM; HEK293T StAR-luciferase reporter, SF-1/DAX-1 repression relief; AID 652010, 2013;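 active = inhibition above the mean over all tested compounds plus 3 SD, cut at about 3.6% in these data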;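 also: higher inhibition means more luminescence from relief of DAX-1 repression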
ssDAF-12 act: S. stercoralis DAF-12 nuclear receptor activators, primary screen, cell-based, luminescence, HEK293, GRIP1 co-expression, lit1-tk-luc. 370,000 tested, 1% active. activation, % at 6.8 µM. HEK293 ssDAF-12/GRIP1 lit1-tk-luc reporter; % of 3 µM dafachronic acid response. AID 652126, 2013;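 active = activation above the mean over all tested compounds plus 3 SD, cut at about 0.9% in these data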
Rev-erbA mod: modulators of Rev-erb alpha DNA binding, primary screen, biochemical, FITC-DNA, fluorescence polarization, uHTS; 370,000 tested, 0.79% active; Rev-erbα–FITC-DNA binding, 90 min; activity, % at 10 µM; AID 1259318, 2017; Nuclear receptor subfamily 1 group D member 1 (Homo sapiens), P20393;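 active = activity above about 14%, limit read from the data; passing the limit was not always enough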
DAX1 inh-2: DAX1 (NR0B1) inhibitors, primary screen, cell-based, HEK293, Gal4-DAX1, luciferase luminescence. inhibition, % at 6.75 µM. AID 504766, 2011. Nuclear receptor subfamily 0 group B member 1 (Homo sapiens), P51843. 340,000 tested, 0.99% active. HEK293 Gal4-DAX1 luciferase reporter;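 active = inhibition above the mean over all tested compounds plus 3 SD, cut at about 4.2% in these data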;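 also: inhibition shows as a rise in luminescence from relieved DAX1 repression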
Target sequence (P51843 207-470 limits assumed): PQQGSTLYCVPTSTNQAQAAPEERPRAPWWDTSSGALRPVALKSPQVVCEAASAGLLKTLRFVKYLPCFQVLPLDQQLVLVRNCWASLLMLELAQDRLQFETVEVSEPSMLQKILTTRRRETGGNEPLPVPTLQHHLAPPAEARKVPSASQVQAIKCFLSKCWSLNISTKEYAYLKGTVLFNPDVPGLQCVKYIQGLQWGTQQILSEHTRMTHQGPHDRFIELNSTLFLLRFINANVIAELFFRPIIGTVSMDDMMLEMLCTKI
hgDAF-12 ag: H. glycines DAF-12 receptor agonists, primary screen, cell-based, luminescence, HEK293, GAL4 fusion, UAS-luciferase. HEK293 GAL4-hgDAF12 UAS-luciferase reporter, agonist luminescence; normalized to butyrate control. activation, % at 6.8 µM. Nuclear hormone receptor DAF-12 (Heterodera glycines), GAL4 fusion. 370,000 tested, 1.8% active;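 active = activation above a cutoff set at the mean of all screened compounds plus 3 SD, cut at about 10% in these data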
hcDAF-12 act: H. contortus DAF-12 nuclear receptor activators, primary screen, cell-based, luminescence, HEK293, lit1-tk-luc reporter. HEK293 hcDAF-12 lit1-tk-luc reporter; 0% DMSO, 100% Δ7-dafachronic acid. activation, % at 6.8 µM. 370,000 tested, 1.4% active;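 active = activation above the mean of all tested compounds plus 3 SD, cut at about 5.5% in these data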
Hits are given with their value. Only some compounds are listed: those with a hit (about 4.8% of all), similar ones and a draw of the others.

Results for CCOCCCNC(=O)C1CCN(S(=O)(=O)c2cc3c(cc2Br)CCN3C(=O)CC)CC1 ?
DAX1 inh-1: inactive; ssDAF-12 act: inactive; Rev-erbA mod: inactive; hgDAF-12 ag: inactive; hcDAF-12 act: inactive

Results for CC(C)(C)NC(=O)C(c1ccccc1)n1c(=O)c(-c2cc3ccccc3[nH]2)nc2ccccc21 (stereo not given) ?
DAX1 inh-1: inactive; ssDAF-12 act: inactive; Rev-erbA mod: inactive; hgDAF-12 ag: inactive; hcDAF-12 act: inactive

Results for CN(C)c1ccc(P(=O)(OCc2ccccc2)C(O)c2ccccc2)cc1 (stereo not given) ?
DAX1 inh-1: inactive; ssDAF-12 act: inactive; Rev-erbA mod: inactive; DAX1 inh-2: 4.3; hgDAF-12 ag: inactive; hcDAF-12 act: inactive

Results for COC(=O)[C@]12C[C@H](CC(=O)NCc3ccc(OC)c(OC)c3)C(=O)N(Cc3ccc4c(c3)OCO4)C1=C[C@H](C(C)C)O[C@@H]2C1CC1 ?
DAX1 inh-1: inactive; ssDAF-12 act: inactive; Rev-erbA mod: inactive; hgDAF-12 ag: inactive; hcDAF-12 act: inactive

What do the screens show for `CC(=O)Nc1ccc(NC(=O)C(C)OC(=O)CC2CCCCC2)cc1` (stereo not given)?
DAX1 inh-1: inactive; ssDAF-12 act: inactive; Rev-erbA mod: inactive; DAX1 inh-2: inactive; hgDAF-12 ag: inactive; hcDAF-12 act: inactive

Results for CCCc1nc2ccc(C(=O)OC)cn2c1Cc1ccccc1 ?
DAX1 inh-1: inactive; ssDAF-12 act: 1.0; Rev-erbA mod: inactive; hgDAF-12 ag: inactive; hcDAF-12 act: inactive

Results for Cc1ccc(C(=O)OCc2nc3ccccc3s2)o1 ?
DAX1 inh-1: inactive; ssDAF-12 act: inactive; Rev-erbA mod: inactive; DAX1 inh-2: inactive; hgDAF-12 ag: inactive; hcDAF-12 act: 5.8

Results for Cc1ccc(C(=O)N(C)[C@H]2C[C@H]3c4[nH]c5c(-c6cccc(C)c6)cccc5c4CCN3C[C@H]2[C@H](C)O)cc1 ?
DAX1 inh-1: inactive; ssDAF-12 act: inactive; Rev-erbA mod: inactive; hgDAF-12 ag: inactive; hcDAF-12 act: inactive

Results for CCOc1ccc(/C=N/NC(=O)c2nnn(-c3nonc3N)c2-c2ccc(OCC)cc2)cc1 ?
DAX1 inh-1: inactive; ssDAF-12 act: inactive; Rev-erbA mod: inactive; DAX1 inh-2: inactive; hgDAF-12 ag: inactive; hcDAF-12 act: inactive

How did C/C(Cn1cnc([N+](=O)[O-])n1)=N\NC(=O)c1ccccc1 do in these assays?
DAX1 inh-1: inactive; ssDAF-12 act: inactive; Rev-erbA mod: inactive; DAX1 inh-2: 4.3; hgDAF-12 ag: inactive; hcDAF-12 act: inactive

What do the screens show for `O=C(c1ccncc1)N1CCC(Oc2cccnc2)CC1`?
DAX1 inh-1: inactive; ssDAF-12 act: inactive; Rev-erbA mod: inactive; hgDAF-12 ag: inactive; hcDAF-12 act: inactive

How did COC(=O)[C@H](CC(C)C)N1Cc2nnn(Cc3ccc(C)cc3)c2-c2cc(F)ccc2S1(=O)=O do in these assays?
DAX1 inh-1: inactive; ssDAF-12 act: inactive; Rev-erbA mod: inactive; hgDAF-12 ag: inactive; hcDAF-12 act: inactive

Results for FC(F)(F)c1cccc(-c2cc3nc(NCCCn4ccnc4)ccn3n2)c1 ?
DAX1 inh-1: inactive; ssDAF-12 act: inactive; Rev-erbA mod: inactive; hgDAF-12 ag: inactive; hcDAF-12 act: inactive

How did COc1ccc(OC)c(-c2nnc(SCC(=O)N3CCCC3)o2)c1 do in these assays?
DAX1 inh-1: inactive; ssDAF-12 act: inactive; Rev-erbA mod: inactive; DAX1 inh-2: 4.9; hgDAF-12 ag: inactive; hcDAF-12 act: inactive

How did CCOc1ccc2nc(NC(=O)Cn3[nH]c(=O)c4ccccc4c3=O)sc2c1 do in these assays?
DAX1 inh-1: inactive; ssDAF-12 act: inactive; Rev-erbA mod: inactive; DAX1 inh-2: 6.8; hgDAF-12 ag: 11.1; hcDAF-12 act: inactive

What do the screens show for `CCOc1ccc(NC(=O)CN2C(=O)C3CCCN3C2=O)cc1` (stereo not given)?
DAX1 inh-1: inactive; ssDAF-12 act: inactive; Rev-erbA mod: inactive; DAX1 inh-2: 4.7; hgDAF-12 ag: inactive; hcDAF-12 act: inactive
